Drawing on PubChem BioAssay (NCI), this text covers growth for 39 compounds.

The panel holds about 83,000 compounds, 20% with a hit somewhere; the sample as a whole holds those more often.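 Activity criterion: percent growth below 10, measured after cells in 96-well plates were exposed to a single compound concentration for 48 hours.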 Activity calls are given as the source filed them.

In the assay the test system is HCT-15 colon. The assay is described as follows: NCI-60 one-dose screen, 48 h (100 = growth as untreated, 0 = no growth, -100 = all killed). To be noted: 10 µM.
As for `Cc1cc(C)c(N)c(S(=O)(=O)O)c1`, the growth was 100% (inactive). The figure for `CC1CCC(C(=O)O)N1` (centres undefined) is 110% (inactive). With `S=c1sc2ccccc2n1CN1CCCCC1`, the growth was 102% (inactive).

With `CCCCC/C=N/Nc1nc(C)cc(=O)[nH]1`, the growth is 116% (inactive). For `CCOC(=O)C(O)C(O)C(=O)OCC` (centres undefined), the growth was 99.1% (inactive). In the case of `CC(=O)NCc1cc(C)c(C)cc1C`, the growth is 105% (inactive). The figure for `CCN=c1cc2sc3cc(NCC)c(C)cc3nc-2cc1C` is 8.95% (active). Regarding `COc1cc(-c2ccc(NC(=O)NC3CC3)c(OC)c2)ccc1NC(=O)NC1CC1`, the growth was 31.2% (inactive). The figure for `O=C(NC1CCCCC1)OCc1c(COC(=O)NC2CCCCC2)c(-c2ccc(Cl)c(Cl)c2)n2c1CCC2` is 33.6% (inactive); for `COC(=O)c1ccccc1Br` it is 99.6% (inactive). To `COS(=O)(=O)c1ccc(Br)cc1` belongs 104% (inactive); to `COc1cc(C(=O)NC(=S)Nc2ccc3ccccc3c2)cc(OC)c1OC`, 87.4% (inactive). The figure for `CC(=O)OCC(=O)[C@@]1(O)CC[C@H]2[C@@H]3CC[C@@H]4C[C@H](O)CC[C@]4(C)[C@H]3C(=O)C[C@@]21C` is 106% (inactive); for `O=C1C=C(Nc2ccc([N+](=O)[O-])cc2)c2ccccc2C1=O` it is 31.2% (inactive). In the case of `CNC(=O)c1ccccc1CC1(O)c2ccccc2Oc2ccccc21`, the growth is 44.6% (inactive). The figure for `O=C(O)C(O)c1ccccc1` (centres undefined) is 113% (inactive); for `CCCCC1(CC)COC(CCC)OC1` (centres undefined) it is 91.7% (inactive). In the case of `CCOC(=O)c1ccc(NC(=S)P(=O)(c2ccccc2)c2ccccc2)cc1`, the growth is 98.5% (inactive). The figure for `CCCCCCCCCCCCCCCCC1CC(=O)OC1=O` (centres undefined) is 107% (inactive). To `COc1cc2c(cc1OC)[C@H](C(=O)O)[C@@H](c1ccc(OC(C)C)c(OC)c1)N(C)C2=O` belongs 101% (inactive); to `CC1CC(O)CC(C)(C)C1` (centres undefined), 100% (inactive). To `Nc1ccc(C(=O)c2ccc(N)c(Br)c2)cc1Br` belongs 18% (inactive). With `NC(N)=Nc1cc2ccccc2c2ccccc12`, the growth was 85.7% (inactive).

Take `C[C@]12CC[C@@H]3c4ccc(OCC(=O)O)cc4CC[C@H]3[C@@H]1CCC2=O`: the growth is 106% (inactive).

Regarding `CNS(=O)(=O)c1ccc(Cl)c(Cl)c1`, the growth is 99.9% (inactive). To `C=CC(O)CCC` (centres undefined) belongs 98% (inactive); to `O=P(O)(O)OCC(O)CO` (centres undefined), 104% (inactive); to `O=C(O)CSCSCC(=O)O`, 98.7% (inactive).

With `CCOC(=O)CCCS(C)(=O)=O`, the growth was 104% (inactive). To `Cc1cc(Cc2cc(C)c(N)cc2N)c(N)cc1N` belongs 103% (inactive); to `COCCOCCCl`, 99.3% (inactive). To `COc1cc2nn(-c3ccccc3N)nc2cc1OC` belongs 102% (inactive). To `CC1(O)CCCCC1O` (centres undefined) belongs 102% (inactive); to `O=C(CCl)Nc1ccc2c(c1)C(=O)c1ccc(NC(=O)CCl)cc1C2=O`, -86.6% (active); to `C=CCNc1nnc(C)s1`, 104% (inactive). Regarding `COc1cc(/C=N\Nc2ccccc2)ccc1OC(=O)c1ccccc1`, the growth is 24.4% (inactive).

Turning to `CCC(C#N)(CC)c1ccccc1`, the growth is 90.6% (inactive). The figure for `O=C1C[C@H](c2ccccc2)[C@H](c2ccccc2)C1` is 102% (inactive).

In the case of `Cn1cnc2nc(Cl)nc(Cl)c21`, the growth is 31.7% (inactive).
